# Results published in PubChem BioAssay (NCATS).
# Several values for one entry are separate records, joined by “and”; a condition that tells them apart may be missing. Equal values may be shown once. Inconclusive results are not listed. Where a call stands in place of a potency, no number is given. Values without a mark were called inactive. Activity calls are given as the source filed them. The call rests on the fitted dose curve; in most records, active means well fitted cell-killing curve with a large enough effect; inconclusive means small, poorly fitted or top-dose-only effect, or effect the other way; inactive means no such curve, though single readings can be large or run the other way.
# Legend:
# [1] = Viability qHTS for spleen associated tyrosine kinase inhibitor (SYKi) naive MV4-11 cells (AID 1963823); further: nearly all actives have a fitted effect of over 40% in size
# In short: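 Viability of MV4-11 AML cells lacking prior SYK inhibitor exposure is scored by CellTiter-Glo luminescence following 72 hr compound incubation at 37 C, 5% CO2, seeded at 500 cells per well.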
# [2] = Viability qHTS for spleen associated tyrosine kinase inhibitor (SYKi) drug resistant MV4-11 cells (AID 1963824); further: nearly all actives have a fitted effect of over 35% in size
# In short: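 CellTiter-Glo luminescence, read 10 min after reagent addition, reports viability after a 72 hr compound exposure. Cells are an MV4-11 line made resistant to SYK inhibition, seeded at 500 per well onto compound-containing plates.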
# Potency means the concentration at half of the fitted maximal effect.
SMILES,Potency [1],Potency [2],viability (% of control) [1],"viability, % of control [2]"
Cc1nc2cc(-c3cc(F)cc(C#N)c3)ccc2s1,inactive,inactive,,
CN[C@H]1CCN(C(=O)c2ccc(Nc3ncc(F)c(-c4cnc(C)n4C(C)C)n3)cc2)C1,0.058 µM (active),0.0517 µM (active),,
OC[C@H]1O[C@@H](OC/C=C/c2ccc(O)cc2)[C@H](O)[C@@H](O)[C@@H]1O,inactive,inactive,,
C[C@@H]1CCC2C(C)(C)[C@H](O)CC[C@]2(C)[C@@]12Cc1c(O)cc3c(c1O2)CNC3=O (some centres undefined),inactive,inactive,,
C=CC(C)(C)c1[nH]c2ccccc2c1C[C@@H]1NC(=O)[C@H](Cc2c[nH]c3ccccc23)NC1=O,inactive,0.252 µM (active),,
COc1cc(N2CCOCC2)ccc1Nc1ncc(F)c(Nc2ccccc2NS(C)(=O)=O)n1,1.64 µM (active),2.59 µM (active),,
CC1(C(=O)O)CCCC2(C)C1CCC13CC(CCC21)C1(CO)OC31 (centres undefined),inactive,inactive,,
COc1cc(SC)ccc1C(=O)N1CCC(Cc2ccccc2)CC1,23.1 µM (active),16.6 µM (active) and 20.6 µM (active),,
CCC(C)/C=C(C)/C=C/C1=CC2=C(Cl)C(=O)C(C)(OC(C)=O)C(=O)C2=CN1CCCCC(N)C(=O)O (centres undefined),inactive,inactive,,
CC1=C(C)C(=O)OC(C(C)C2C(O)CC3C4C5OC5C5(O)CC(OC6OC(CO)C(O)C(O)C6O)CC(O)C5(C)C4CCC32C)C1 (centres undefined),inactive,inactive,,
COC(=O)/C=C/c1ccc(O[C@@H]2O[C@H](CO)[C@@H](O)[C@H](O)[C@H]2O)cc1,inactive,inactive,,
NC(=O)NCCCC(NC(=O)Cc1ccccc1)C(=O)O (centres undefined),inactive,inactive,,
COc1ccc(/C=C/C(=O)O[C@@H]2[C@@H](O)[C@H](C)O[C@@H](O[C@H]3[C@@H]4C=CO[C@@H](O[C@H]5O[C@@H](CO)[C@H](O)[C@@H](O)[C@@H]5O)[C@@H]4[C@@]4(CO)O[C@@H]34)[C@@H]2OC(C)=O)cc1,inactive,inactive,,
CC(C)c1cc2c(c(O)c1O[C@@H]1O[C@H](CO)[C@@H](O)[C@H](O)[C@H]1O)CC1(O)CCC(O)C(C)(C)C1CC2 (some centres undefined),inactive,inactive,,
CC1=C2C(=O)C=C(CO)C2C2OC(=O)C(CS(=O)(=O)O)C2C(OC(=O)Cc2ccc(O)cc2)C1 (centres undefined),inactive,inactive,,
COc1c2c(c(C)c3c1C(=O)OC3)OC1(C)CC(O)C34OC(O)(CCC3(C)C1C2)OC4(C)C (centres undefined),inactive,inactive,,
CC1(C)C[C@@H]2[C@H](C1)[C@@]1(C)C[C@]13C(O)OC[C@]3(O)[C@H]2O (some centres undefined),inactive,inactive,,
CN1CCN(S(=O)(=O)c2ccc(-c3cnc(N)c(C(=O)Nc4cccnc4)n3)cc2)CC1,0.893 µM (active),0.796 µM (active),,
C=C[C@H]1[C@H](O[C@@H]2O[C@H](CO[C@@H]3OC[C@](O)(CO)[C@H]3O)[C@@H](O)[C@H](O)[C@H]2O)OC=C2C(=O)OCC[C@H]21,inactive,inactive,,
CC(=O)C=C=C1C(C)(C)CC(O)CC1(C)O[C@@H]1O[C@H](CO[C@H]2OC[C@](O)(CO)[C@H]2O)[C@@H](O)[C@H](O)[C@H]1O (some centres undefined),inactive,inactive,,
Nc1ccc(-c2cnc(N)c(-c3ccc(Cl)cc3)c2)cn1,5.8 µM (active),8.2 µM (active),,

SMILES,Potency [1],Potency [2],viability (% of control) [1],"viability, % of control [2]"
C=C1C(=O)OC2/C=C(\COC(C)=O)CC/C=C(\C=O)CC(OC(=O)CC(C)C)C12 (centres undefined),1.26 µM (active),1.12 µM (active),,
CC12CCC(C(OC3OC(COC4OCC(O)(CO)C4O)C(O)C(O)C3O)C1)C(C)(C)O2 (centres undefined),inactive,inactive,,
CC(C)c1ccc(CO)cc1O[C@@H]1O[C@H](CO)[C@@H](O)[C@H](O)[C@H]1O,inactive,inactive,,
CCC(C)n1cc(C)c2c(C(=O)NCc3c(C)cc(C)[nH]c3=O)cc(-c3ccc(N4CCNCC4)nc3)cc21 (centres undefined),13 µM (active),18.4 µM (active),,
O=C1NC(=O)C(c2c[nH]c3ccccc23)=C1c1c[nH]c2ccccc12,1.86 µM (active),1.16 µM (active),,
C=C1CCC2[C@](C)(CCC[C@@]2(C)C=O)[C@H]1CC/C(C)=C/CO (some centres undefined),20.6 µM (active),20.6 µM (active),,
O=C(Nc1ccc(-c2ccc(Cl)c(Cl)c2)cc1)C1=C(O)c2ccccc2S(=O)(=O)N1,20.6 µM (active),23.1 µM (active),,
CC(C)(C)Nc1nc(Nc2ccc(C(N)=O)cc2)cc(N)c1C#N,1.64 µM (active),2.31 µM (active),,
O=c1cc(-c2ccc(O)cc2)oc2cc(OC3OC(CO)C(O)C(O)C3O)c(C3OC(CO)C(O)C(O)C3O)c(O)c12 (centres undefined),inactive,inactive,,
CSCC[C@H](NC(=O)[C@H](CCSC)NC(=O)CNC(=O)[C@H](Cc1ccc(O)cc1)NC(=O)[C@H](Cc1ccccc1)NC(=O)[C@H](CCCN=C(N)N)NC(=O)[C@H](CC(=O)O)NC(=O)[C@@H]1CCCN1C(=O)[C@H](CC(=O)O)NC(=O)[C@@H]1CCCN1C(=O)[C@@H]1CCCN1C(=O)[C@@H](N)CC(=O)O)C(N)=O,inactive,inactive,,
C[C@]1(OC(=O)/C=C/c2ccccc2)C[C@@H](O)[C@]2(O)C=CO[C@@H](O[C@@H]3O[C@H](CO)[C@@H](O)[C@H](O)[C@H]3O)[C@@H]21,inactive,inactive,,
Cc1c(C(=O)NCCCO)cnn1-c1nc(-c2cccc(C(F)(F)F)c2)cs1,14.6 µM (active),14.6 µM (active),,
CC(C)CC(=O)c1c(O)cc2c(c1O)C(CC(C)C)C1=C(O2)C(C)(C)C(=O)C(C)(C)C1=O (centres undefined),8.93 µM (active),8.93 µM (active),,
CC1=CC(=O)C2C(C)(C)CCC[C@]2(C)[C@H]1CO (some centres undefined),inactive,inactive,,
CC1(C)CC[C@]2(C(=O)O[C@@H]3O[C@H](CO)[C@@H](O)[C@H](O)[C@H]3O)CC[C@]3(C)C(=CCC4[C@@]5(C)CC[C@H](O[C@@H]6O[C@H](C(=O)O)[C@@H](O)[C@H](O)[C@H]6O)C(C)(C)C5CC[C@]43C)C2C1 (some centres undefined),,,91.3% [at 9.25 µM],98% [at 9.25 µM]
CCCCCCCCCCCCCCCCC(C(=O)O)C(O)(CC(=O)O)C(=O)O (centres undefined),inactive,inactive,,
C=C(C)C(O)COc1ccc(CC(=O)O)cc1 (centres undefined),inactive,inactive,,
CC(=O)O[C@@H]1[C@@H](OC(=O)/C=C/c2ccccc2)[C@@H](OC(C)=O)[C@H](O[C@H]2[C@@H]3C=CO[C@@H](O[C@@H]4O[C@H](CO)[C@@H](O)[C@H](O)[C@H]4O)[C@@H]3[C@@]3(CO)O[C@@H]23)O[C@H]1C,inactive,inactive,,
O=C(Cc1ccc(Cl)cc1)Nc1cnccc1C(=O)O,inactive,inactive,,
COC(=O)[C@]12C(=O)C(C)=C(O)[C@@]1(C)C(C)=CC1[C@@]34CC[C@@H](OC(C)=O)C(C)(C)C3[C@H](C[C@]12C)OC4=O (some centres undefined),inactive,inactive,,
CCN=C1N[C@@H]2[C@@H](O)[C@H](O)[C@@H](CO)O[C@@H]2S1,inactive,inactive,,

SMILES,Potency [1],Potency [2],viability (% of control) [1],"viability, % of control [2]"
COc1cc(OC)c(C(=O)/C=C/c2ccccc2)c2c1C=CC(C)(C)O2,10.3 µM (active),5.17 µM (active),,
C=C1[C@H]2CC[C@]3(O)[C@@](CC[C@@H]4[C@](C)(C(=O)O)CCC[C@]43C)(C2)[C@H]1OC(=O)/C(C)=C\C,inactive,inactive,,
CNC(=O)O[C@H]1COc2ccc(N3CCN(C4COC4)CC3)cc2[C@@H]1NC(=O)c1ccc(F)cc1,inactive,inactive,,
CNCCC=C1c2ccccc2CCc2ccccc21,11.6 µM (active),14.6 µM (active),,
COc1cc2ncnc(Nc3cccc(O)c3)c2cc1OC,0.411 µM (active),0.651 µM (active),,
CCCCOc1ccc(-c2cncc(C(=O)NCc3cccnc3N3CCOCC3)c2)cc1Cl,18.4 µM (active),13 µM (active),,
CC(=O)c1cc2c(cc1O)OC(C)(C)C=C2,inactive,inactive,,
CC(C)(C)CC(C)(C)c1ccc(OCCOCC[N+](C)(C)Cc2ccccc2)cc1,2.37 µM (active) and 1.16 µM (active),2.37 µM (active) and 1.46 µM (active),,
Cn1cc(C2=C(c3coc4ccccc34)C(=O)NC2=O)c2cc(Br)ccc21,14.6 µM (active),7.31 µM (active),,
C/C1=C\CC(C)(C)/C=C/C/C(C(=O)O)=C/CC1,23.1 µM (active),23.1 µM (active),,
C=C[C@H]1C(O[C@@H]2O[C@H](CO)[C@@H](O)[C@H](O)[C@H]2O)OC=C2C(=O)N3CCc4c([nH]c5ccccc45)C3CC21 (some centres undefined),inactive,inactive,,
COc1cc(C2Oc3c(OC)cc(CCCO)cc3C2CO)ccc1O[C@H]1O[C@H](C)[C@@H](O)[C@H](O)[C@@H]1O (some centres undefined),inactive,inactive,,
CC1CCC2(C(=O)O)CCC3(C)C(=CCC4C5(C)CCC(O)C(C)(C(=O)O)C5CCC43C)C2C1(C)O (centres undefined),inactive,inactive,,
C=C(C)C(=O)OC1CC2(C)OC(=CC2=O)C(=C)CC2OC(=O)C(COC)C12 (centres undefined),1.61 µM (active),1.61 µM (active),,
O=C(NCCO)c1cc(C(=O)NCCO)cc(C(=O)NCCO)c1,inactive,inactive,,
COc1cc(C(C)C)c(Oc2cnc(N)nc2N)cc1I,10.3 µM (active),10.3 µM (active),,
C[C@H]1[C@H](C)CC[C@]2(C(=O)O)CC[C@]3(C)C(=CCC4[C@@]5(C)C[C@@H](O)[C@H](O)C(C)(C)C5CC[C@]43C)[C@H]12 (some centres undefined),inactive,inactive,,
O=c1cc[nH]c(=S)[nH]1,inactive,11.9 µM (active),,
O=C(O)/C=C/c1ccc(-c2ccc(O)c(C34CC5CC(CC(C5)C3)C4)c2)cc1,0.184 µM (active),0.103 µM (active),,
OCCN1CCN(CC/C=C2/c3ccccc3Sc3ccc(C(F)(F)F)cc32)CC1,21.1 µM (active),21.1 µM (active),,
